Reference: PubChem BioAssay (NCATS)
Records with an inconclusive call do not appear. Activity calls are given as the source filed them. Unless noted, calls follow the shape of the dose curve; as a rule, active = well fitted curve in either direction with a large enough effect (not every such curve was filed as active); inconclusive = small, poorly fitted or top-dose-only effect, or another doubt; inactive = flat fitted curve, though single readings scatter.

Assays:
[1] = Cell Viability - BJ (AID 421; calls by dose curve;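 also: potency is read from the fitted curve at half-maximal effect; cells exposed to compound for 40 hours at 37 °C before readout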); conditions: BJ fibroblast viability, qHTS
Procedure, shortened: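 Quantitative HTS: ATP depletion in BJ cells after 40 hr compound exposure in complete culture medium, detected with CellTiter-Glo; AC50 from standard Hill fits.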

[2] = Cell Viability - MRC5 (AID 434; calls by dose curve;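 also: potency is read from the fitted curve at half-maximal effect; cells exposed to compound for 40 hours at 37 °C; potency reflects cytotoxicity seen as loss of intracellular ATP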); conditions: MRC5 lung fibroblast viability, qHTS
Procedure, shortened: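 qHTS cytotoxicity in human lung fibroblast MRC5 cells; 40 hr treatment, 37 °C; cellular ATP by luciferase luminescence; DMSO = 0%, 100 uM tamoxifen = 100% inhibition; Hill-fit AC50.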

[3] = target: Mitogen-activated protein kinase 10 (Mus musculus) (UniProt Q61831); assay: JNK3 AlphaScreen Assay (AID 530);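 also: kinase came from lysate of stimulated human HepG2 cells; signal reports phosphorylation of biotinylated GST-cJun 1-79 at Ser73 with 10 µM ATP; % is scaled to controls: 0 for no effect and ±100 for the full control effect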
Procedure, shortened: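 Room-temperature AlphaScreen kinase assay; pre-activated HepG2 lysate as JNK3 source, biotin-GST-cJun(1-79) substrate, 10 uM ATP, compound 15 min preincubation.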

[4] = Cell Viability - N2a (AID 540; active = well fitted curve in the direction sought with a large enough effect; an effect the other way counts as inactive or inconclusive;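 also: cells exposed to compound for 40 h at 37 °C; plate controls were DMSO alone for no effect and tamoxifen control for full effect; nearly all actives have a fitted effect of over 45% in size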); conditions: N2a mouse neuroblastoma cell viability; activity change, negative = cytotoxicity: at 92.2 µM (top of the series)
Procedure, shortened: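 First, 1500 N2a cells per well incubate 5 hr at 37 °C; next, compounds are added and incubated 40 hr at 37 °C; finally CellTiter-Glo is added and luminescence read after 20 min, with AC50 derived by Hill modeling.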

[5] = Cell Viability - Renal Proximal Tubule (AID 545; active = well fitted curve in the direction sought with a large enough effect; an effect the other way counts as inactive or inconclusive;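 also: cells exposed to compound for 40 hours; nearly all actives have a fitted effect of over 40% in size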; also: potency is read from the fitted curve at half-maximal effect;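 as to activity change, negative = cytotoxicity: 0% = DMSO only and -100% = 100 µM tamoxifen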); conditions: renal proximal tubule cells viability; activity change, negative = cytotoxicity: at 91.7 µM (top of the series) unless noted
Procedure, shortened: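 Primary rat renal proximal tubule cells (1000/well) were treated with compounds for 40 hr at 37 °C in complete medium. Intracellular ATP was measured by CellTiter-Glo luminescence, and AC50 values came from Hill-equation fits of concentration-response data.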

[6] = Cellular Toxicity (caspase-3) HepG2 (AID 654; active = well fitted curve in the direction sought with a large enough effect; an effect the other way counts as inactive or inconclusive;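 also: cells exposed to compound for 16 hours before reading; 0% = DMSO alone and 100% = caspase signal from 100 µM tamoxifen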)
Procedure, shortened: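 qHTS, HepG2, 1500 cells/well, complete medium; cpd 16 h 37 °C; Caspase-Glo 3/7, 20 min RT; lum. Norm: DMSO vs 100 uM tamoxifen; AC50 Hill fit.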

[7] = Cellular Toxicity (caspase-3) Renal Proximal Tubule (AID 667; active = well fitted curve in the direction sought with a large enough effect; an effect the other way counts as inactive or inconclusive;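 also: cells exposed to compound for 16 hours at 37 °C before detection; 0% = DMSO basal and 100% = 10 µM staurosporine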); conditions: renal proximal tubule cells; at 91.7 µM (top of the series) unless noted
Procedure, shortened: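 Primary rat proximal tubule cells, 1000/well, 5 h plating at 37 °C, then compound 16 h at 37 °C. Caspase-Glo 3/7 reagent, 1 h RT, luminescence. Normalized to DMSO (basal) and 10 uM staurosporine (100%); Hill-fit AC50.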

[8] = MultiTox-Fluor Cytotoxicity Assay - LYMP1-002 - Live Cells (AID 955; active = well fitted curve in the direction sought with a large enough effect; an effect the other way counts as inactive or inconclusive;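 also: cells exposed to compound for 16 hours; % is scaled to controls: 0 for no effect and ±100 for the full control effect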)
Procedure, shortened: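 Cytotoxicity in the human lymphoblastoid line LYMP1-002 is measured as loss of live-cell protease activity after 16 h treatment in complete culture medium. AC50 is derived from Hill-equation fits of qHTS concentration-response data.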

[9] = MultiTox-Fluor Cytotoxicity Assay - LYMP1-003 - Live Cells (AID 962; active = well fitted curve in the direction sought with a large enough effect; an effect the other way counts as inactive or inconclusive;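 also: cells exposed to compound for 16 hours at 37 °C; 0% = DMSO only and full loss = 92 µM tetraoctylammonium bromide; cytotoxic hits lower the live-cell protease signal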)
Procedure, shortened: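 Cells plated at 2500 per well and incubated 5 hr; compounds added and incubated 16 hr at 37 C; MultiTox-Fluor reagent added for 60 min at room temperature; fluorescence of liberated AFC measured at 405/510 nm.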

[10] = qHTS assay for environmental chemicals that activate the Aryl hydrocarbon Receptor (AhR) signaling pathway (AID 651777; active = well fitted curve in the direction sought with a large enough effect; an effect the other way counts as inactive or inconclusive; also: % of control where 0% means no effect; nearly all actives have a fitted effect of over 15% in size); conditions: 1A2-DRE human hepatoma cells, luciferase, 24 h; activation: hits give high values
Procedure, shortened: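 Concentration–response screening used 1,200 1A2-DRE cells per well, 24 hr compound exposure (37 C, 5% CO2), and One-Glo luminescence as the AhR-driven CYP1A2 reporter signal.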

[11] = qHTS assay for small molecule agonists of the antioxidant response element (ARE) signaling pathway measured by Nrf2-dependant transcriptional activity - cell viability counter screen (AID 720653; active = well fitted curve in the direction sought with a large enough effect in the repeat runs; an effect the other way counts as inactive or inconclusive; also: potency is read from the fitted curve at half-maximal effect); conditions: ARE-bla HepG2 viability, CellTiter-Glo ATP luminescence, 16 h; max response: hits give low values
Procedure, shortened: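 Cytotoxicity counter screen: intracellular ATP quantified by CellTiter-Glo luminescence in the same ARE-bla HepG2 plates, after 16 h compound exposure and a 2 h beta-lactamase substrate step.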

[12] = NFAT Signaling Pathway (AID 444); conditions: Jurkat NFAT-bla M1, carbachol, beta-lactamase ratio, 5 h; at 17.2 µM (top of the series) unless noted;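 also: carbachol stimulus at about its EC50 of 1 µM final; % is scaled to controls: 0 for no effect and ±100 for the full control effect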
Procedure, shortened: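 Read-out: CCF4 FRET ratio (460 nm/530 nm) after 1 h RT dye loading, used for %activity and AC50 from titration series. Cells: Jurkat NFAT-β-lactamase/M1 line, treated with compound plus 1 uM carbachol for 5 h, 37 °C.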

[13] = Stat Signaling Pathway (AID 446);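 also: ME-180 cervical cancer cells given 40 pM IL-6 alongside compound; SIE-controlled beta-lactamase reporter measured as 460/530 nm FRET emission ratio; % is scaled to controls: 0 for no effect and ±100 for the full control effect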
Procedure, shortened: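 IL-6/STAT signaling read in ME-180 cells via an SIE beta-lactamase reporter. Stimulus was 40 pM IL-6 (its AC50) for 5 hrs, so both activation and inhibition register.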

[14] = target: Glucocorticoid receptor (Homo sapiens) (UniProt P04150); assay: GR-GFP Redistribution (AID 450;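 active = compounds whose dose series gives a full or clear partial fitted curve of increased nuclear translocation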; also: potency is read from the fitted curve at half-maximal effect); conditions: U2OS GR-GFP nuclear translocation, laser cytometry, 2 h
[15] = target: Glucocorticoid receptor (Homo sapiens) (UniProt P04150); assay: GR-EFC Redistribution (AID 451; calls by dose curve; also: potency is read from the fitted curve at half-maximal effect); conditions: CHO-K1 GR-EFC translocation, beta-gal luminescence, 2 h
Procedure, shortened: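 Translocation of GR-ED fusion to nuclear EA restores b-gal, read by luminescence after 1 h room-temperature detection. Engineered CHO-K1 biosensor cells, 1,000/well, exposed 2 h at 37 C to titrations up to 46 uM final.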

[16] = target: 3',5'-cyclic-AMP phosphodiesterase 4B (Homo sapiens) (UniProt Q07343); assay: qHTS Assay for Inhibitors of PDE-IV (AID 607; active = well fitted activation curve with a large enough effect in the main read-out, with a control signal flat, not every such curve was filed as active; also: % of control where 0% means no effect)
Procedure, shortened: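 Live HEK293 cells with a modified cyclic nucleotide-gated (CNG) channel report intracellular cAMP via membrane-potential dye fluorescence (ex 535/em 590 nm). Endogenous PDE-IV was targeted. Compounds were tested at up to 22.9 uM final; RO 20-1724 100 uM served as control.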

[17] = Cell Viability - Jurkat (AID 426;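 active = dose-dependent loss of cell ATP signal giving a full or clear fitted curve, ranked by lower potency value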;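 also: potency is read from the fitted curve at half-maximal effect; cells exposed to compound for 40 hours at 37 °C before ATP read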); conditions: qHTS
Procedure, shortened: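 Seed 5000 Jurkat E6-1 cells/well; add compound; incubate 40 hr at 37 °C; add CellTiter-Glo; wait 20 min at room temperature; read luminescence. Fit concentration-response with Hill equation for AC50.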

[18] = Cell Viability - Mesenchymal (AID 546; active = well fitted curve in the direction sought with a large enough effect; an effect the other way counts as inactive or inconclusive;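 also: cells exposed to compound for 40 hours before reading; 0% = DMSO only and -100% = 100 µM tamoxifen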); conditions: mesenchymal cells viability, qHTS; activity change, negative = cytotoxicity: at 91.7 µM (top of the series)
Procedure, shortened: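 AC50 values reflect the drop in intracellular ATP in a human kidney mesenchymal line derived from normal glomeruli. Treatment lasts 40 hr at 37 °C in complete medium, and the signal comes from CellTiter-Glo luminescence.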

Sequence of Glucocorticoid receptor (Homo sapiens) (P04150 whole entry, looked up, the tested form may be a part): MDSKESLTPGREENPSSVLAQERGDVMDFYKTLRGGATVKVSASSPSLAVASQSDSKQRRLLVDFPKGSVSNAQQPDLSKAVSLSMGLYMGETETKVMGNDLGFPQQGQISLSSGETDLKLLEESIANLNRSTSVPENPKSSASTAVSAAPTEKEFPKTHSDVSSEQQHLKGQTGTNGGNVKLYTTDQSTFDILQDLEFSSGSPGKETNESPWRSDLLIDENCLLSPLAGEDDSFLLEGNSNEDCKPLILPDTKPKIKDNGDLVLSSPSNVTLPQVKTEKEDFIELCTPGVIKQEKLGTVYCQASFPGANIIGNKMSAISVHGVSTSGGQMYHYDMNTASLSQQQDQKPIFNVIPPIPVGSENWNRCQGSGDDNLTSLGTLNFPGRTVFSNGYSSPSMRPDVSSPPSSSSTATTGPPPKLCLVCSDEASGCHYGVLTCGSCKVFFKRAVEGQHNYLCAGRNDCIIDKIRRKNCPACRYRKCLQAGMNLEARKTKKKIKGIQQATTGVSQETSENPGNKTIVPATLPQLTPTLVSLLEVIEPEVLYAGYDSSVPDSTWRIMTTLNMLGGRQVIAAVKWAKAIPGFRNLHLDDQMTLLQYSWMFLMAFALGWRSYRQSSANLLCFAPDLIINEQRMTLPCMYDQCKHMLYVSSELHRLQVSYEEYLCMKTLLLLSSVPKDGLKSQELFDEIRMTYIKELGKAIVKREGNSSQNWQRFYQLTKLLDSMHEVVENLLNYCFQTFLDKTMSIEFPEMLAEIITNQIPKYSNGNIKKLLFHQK
Sequence of 3',5'-cyclic-AMP phosphodiesterase 4B (Homo sapiens) (Q07343 whole entry, looked up): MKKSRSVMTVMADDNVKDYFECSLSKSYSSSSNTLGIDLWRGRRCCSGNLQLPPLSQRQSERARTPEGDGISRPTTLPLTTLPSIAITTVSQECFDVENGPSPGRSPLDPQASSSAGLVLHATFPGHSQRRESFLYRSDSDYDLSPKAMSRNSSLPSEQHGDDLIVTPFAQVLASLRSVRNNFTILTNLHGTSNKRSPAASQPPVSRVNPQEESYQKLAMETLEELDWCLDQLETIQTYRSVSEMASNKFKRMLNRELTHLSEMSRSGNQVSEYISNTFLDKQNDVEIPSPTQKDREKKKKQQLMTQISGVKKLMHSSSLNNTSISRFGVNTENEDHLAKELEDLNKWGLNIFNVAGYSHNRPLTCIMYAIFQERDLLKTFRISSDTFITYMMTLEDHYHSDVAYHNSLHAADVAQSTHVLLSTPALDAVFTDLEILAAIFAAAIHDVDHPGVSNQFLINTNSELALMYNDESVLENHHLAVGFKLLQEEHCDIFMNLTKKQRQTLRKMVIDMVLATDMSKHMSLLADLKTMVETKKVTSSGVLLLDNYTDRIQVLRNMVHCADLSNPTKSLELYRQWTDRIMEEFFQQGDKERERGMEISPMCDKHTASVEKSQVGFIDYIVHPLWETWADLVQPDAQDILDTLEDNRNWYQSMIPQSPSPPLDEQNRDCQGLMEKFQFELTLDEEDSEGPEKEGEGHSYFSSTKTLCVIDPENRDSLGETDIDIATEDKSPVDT

CC(=O)[O-].CC(=O)[O-].O.O.[Cd+2]
inactive: Potency [1] > 92 µM | Potency [2] > 92 µM | outcome [3] | outcome [6] | caspase-3 activation [7] -14.3% [at 91.7 µM, primary cells freshly taken from rat, solvent-only wells 0%, staurosporine 100%] | Potency [8] | Potency [9] | activation [10] 1.94%
active: activity change, negative = cytotoxicity [4] -111% | Potency [5] 25.1 µM [primary cells of rat origin] | Potency [11] 10 µM

NCC1(c2ccc3c(c2)OCCO3)CCCC1
inactive: activity change, negative = inhibition [12] -11.3% | outcome [13] | Potency [14] > 20.6 µM

Oc1ccc2c3c1O[C@@H]1[C@@H](O)CC[C@]4(O)[C@H](C2)N(CC2CCC2)CC[C@@]314
inactive: activity change, negative = inhibition [12] 2.45% [at 38 µM] | outcome [13] | Potency [14] > 46 µM | Potency [15] > 46 µM | outcome [3] | outcome [16]

Nc1ccc(C2(c3ccc(N)cc3)CN3CCC2CC3)cc1
inactive: activity change, negative = inhibition [12] -2.19% | outcome [13] | Potency [14] > 20.6 µM

OCCOCC#CCN1CCOCC1
inactive: activity change, negative = inhibition [12] -4.14% | outcome [13] | Potency [14] > 20.6 µM

C=CCn1c(O)c(C=NCCN(C)C)c(=O)[nH]c1=O
inactive: activity change, negative = inhibition [12] -6.46% | outcome [13] | Potency [14] > 20.6 µM

NC(=NCCC[C@@H](N)C(=O)O)N[N+](=O)[O-]
inactive: activity change, negative = inhibition [12] 2.93% [at 38 µM] | outcome [13] | Potency [14] > 46 µM | Potency [15] > 46 µM | outcome [3] | outcome [16]

CCN(CC)CCN=C(C)c1c(O)n(-c2ccccc2OC)c(=O)[nH]c1=O
inactive: activity change, negative = inhibition [12] -15.6% | outcome [13] | Potency [14] > 20.6 µM

O=[N+]([O-])c1ccc(O[C@H]2O[C@@H](CO)[C@@H](O)[C@@H](O)[C@@H]2F)c([N+](=O)[O-])c1
inactive: activity change, negative = inhibition [12] 14.6% [at 38 µM] | outcome [13] | Potency [14] > 46 µM | Potency [15] > 46 µM | outcome [3] | outcome [16]

CC(C)[C@@]1(NC(=O)[C@@H]2C=C3c4cccc5[nH]cc(c45)C[C@H]3N(C)C2)O[C@@]2(O)[C@@H]3CCCN3C(=O)[C@H](Cc3ccccc3)N2C1=O
inactive: activity change, negative = inhibition [12] -19% | outcome [13] | Potency [14] > 20.6 µM

CCCCc1nc2ccccc2c(=O)n1-c1ccccc1O
inactive: activity change, negative = inhibition [12] -4.7% | outcome [13] | Potency [14] > 20.6 µM

C=CCOC(=O)C1=C(C)OC(N)=C(C#N)C12C(=O)N(CN1CCOCC1)c1ccccc12 (centres undefined)
inactive: activity change, negative = inhibition [12] -2.25% | outcome [13] | Potency [14] > 20.6 µM

[Cd+2].[Cl-].[Cl-]
inactive: Potency [2] > 92 µM | outcome [3] | outcome [6] | caspase-3 activation [7] -13.6% | Potency [8] | Potency [9] | activation [10] 0.0733%
active: activity change, negative = cytotoxicity [4] -109% | Potency [5] 12.6 µM

CCCCCCn1c(O)c(C(C)=NC)c(=O)[nH]c1=O
inactive: activity change, negative = inhibition [12] 21.1% | outcome [13] | Potency [14] > 20.6 µM

CC1=NOC2(C)Nc3ncnn3C(c3ccccc3)C12 (centres undefined)
inactive: activity change, negative = inhibition [12] -2.94% | outcome [13] | Potency [14] > 20.6 µM

Cc1ccc(-n2c(O)c(C=NCCN3CCOCC3)c(=O)[nH]c2=O)cc1
inactive: activity change, negative = inhibition [12] 13.7% | outcome [13] | Potency [14] > 20.6 µM

COc1ccc2c(c1OC)C(=O)OC2c1c(O)n(C2CCCCC2)c(=O)[nH]c1=O (centres undefined)
inactive: activity change, negative = inhibition [12] -3.36% | outcome [13] | Potency [14] > 20.6 µM

O=[N+]([O-])C(Br)Br
active: Potency [17] 24.4 µM | activity change, negative = cytotoxicity [4] -119%
inactive: Potency [5] | outcome [6] | caspase-3 activation [7] 2.88% | Potency [8] | Potency [9] | activation [10] 1.61% | max response [11] -11.4%

C[N+]1(C)CCO[C@@](O)(c2ccc(-c3ccc([C@]4(O)C[N+](C)(C)CCO4)cc3)cc2)C1
inactive: activity change, negative = inhibition [12] -10.8% [at 38 µM] | outcome [13] | Potency [14] > 46 µM | Potency [15] > 46 µM | outcome [3] | outcome [16]

COc1ccccc1-n1c(O)c(C=NCCCn2ccnc2)c(=O)[nH]c1=O
inactive: activity change, negative = inhibition [12] 10.5% | outcome [13] | Potency [14] > 20.6 µM

ClC1=C(Cl)C2(Cl)C3C(Cl)C(Cl)CC3C1(Cl)C2(Cl)Cl (centres undefined)
inactive: outcome [3] | Potency [18] | outcome [6] | caspase-3 activation [7] 19% | Potency [8] | Potency [9] | max response [11] -13.1%
active: Potency [17] 60.7 µM | activity change, negative = cytotoxicity [4] -82.9%

COc1cccc(CN2CCN(C(=O)COc3ccc4ccccc4c3)CC2)c1
inactive: activity change, negative = inhibition [12] 13.9% | outcome [13] | Potency [14] > 20.6 µM

COCC(C)OC(=O)c1c(N)n(Cc2ccco2)c2nc3ccccc3nc12 (centres undefined)
inactive: activity change, negative = inhibition [12] 10.7% | outcome [13] | Potency [14] > 20.6 µM

COc1ccc(Cn2c(O)c(C=NCCCn3ccnc3)c(=O)[nH]c2=O)cc1
inactive: activity change, negative = inhibition [12] -15.1% | outcome [13] | Potency [14] > 20.6 µM

COc1ccc(C2SCC(=O)Nc3c2c(=O)[nH]n3C2CCCCC2)cc1 (centres undefined)
inactive: activity change, negative = inhibition [12] 0.11% | outcome [13] | Potency [14] > 20.6 µM

O=c1[nH]c(O)c(C=NC2CCN(Cc3ccccc3)CC2)c(=O)[nH]1
inactive: activity change, negative = inhibition [12] -19.6% | outcome [13] | Potency [14] > 20.6 µM

O=c1[nH]c(=O)n(-c2cccc(Cl)c2)c(O)c1C=NCCN1CCCCC1
inactive: activity change, negative = inhibition [12] -1.95% | outcome [13] | Potency [14] > 20.6 µM
